Measured values taken from PubChem BioAssay (NCI).
This is part of a sample that, as a whole, favours compounds with a hit. Of some 83,000 tested, about 20% had one in any assay.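 A percent growth of 40 corresponds to 60% growth inhibition; 0 means no net growth; -100 means all cells died. Active threshold: below 10.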 Unmarked numbers belong to inactive results. The source made the active and inactive calls.

Assays:
Assay in all cases: NCI-60 one-dose screen, 48 h (100 = growth as untreated, 0 = no growth, -100 = all killed)
HCT-15 colon = conditions: 10 µM unless noted
HT29 colon = conditions: 10 µM unless noted
SNB-75 CNS = conditions: 10 µM unless noted
SNB-19 CNS = conditions: 10 µM unless noted
U251 CNS = conditions: 10 µM unless noted
PC-3 prostate = conditions: 10 µM unless noted
SK-MEL-5 melanoma = conditions: 10 µM unless noted
UACC-62 melanoma = conditions: 10 µM unless noted
LOX IMVI melanoma = conditions: 10 µM unless noted
SK-MEL-28 melanoma = conditions: 10 µM unless noted
SK-MEL-2 melanoma = conditions: 10 µM unless noted
EKVX NSCLC = conditions: 10 µM unless noted
SN12C renal = conditions: 10 µM unless noted
UO-31 renal = conditions: 10 µM unless noted
TK-10 renal = conditions: 10 µM unless noted
ACHN renal = conditions: 10 µM unless noted
CAKI-1 renal = conditions: 10 µM unless noted
A498 renal = conditions: 10 µM
CCRF-CEM leukemia = conditions: 10 µM unless noted
HL-60(TB) leukemia = conditions: 10 µM unless noted

SMILES	growth (HCT-15 colon)	growth (HT29 colon)	growth (SNB-75 CNS)	growth (SNB-19 CNS)	growth (U251 CNS)	growth (PC-3 prostate)	growth (SK-MEL-5 melanoma)	growth (UACC-62 melanoma)	growth (LOX IMVI melanoma)	growth (SK-MEL-28 melanoma)	growth (SK-MEL-2 melanoma)	growth (EKVX NSCLC)	growth (SN12C renal)	growth (UO-31 renal)	growth (TK-10 renal)	growth (ACHN renal)	growth (CAKI-1 renal) [%]	growth (A498 renal)	growth (CCRF-CEM leukemia)	growth (HL-60(TB) leukemia)
N#CC1(C#N)C(c2ccc(N(CCCl)CCCl)cc2)OC23CCCCC2C1(C#N)C(=N)O3 (stereo unspecified)	90.6%	106%	63.3%	84.4%	75.8%	74.8%	83.3%	53.2%	68.6%	111%	122%	108%	69.1%	72.1%	91.9%	50.2%	55.8	56.6%	77%	–
CC(=O)O[C@H](C[C@H](C(C)C)N(C)C(=O)[C@@H](NC(=O)[C@H]1CCCCN1C)C(C)C)c1nc(C(=O)N[C@@H](Cc2ccccc2)C[C@H](C)C(=O)O)c(CCOCc2ccccc2)s1	6.72% (active)	-4.51% (active)	0.84% (active)	16%	11.5%	21.9%	-40.5% (active)	27.1%	11.8%	42%	2.3% (active)	49%	9.77% (active)	31.8%	31.3%	12.3%	24.4	–	9.38% (active)	-29.3% (active)
CC(=O)Nc1nc2c(s1)CC[C@@]1(C)C2=CC[C@H]2[C@@H]3CC[C@H](O)[C@@]3(C)CC[C@@H]21	29.5%	20.8%	54.5%	62.1%	48.5%	67.8%	53.7%	34.9%	53.6%	56.4%	47.4%	92.5%	74%	80.3%	91.1%	63.9%	44.1	–	38.8%	29.3%
COc1ccc(N(CC(=O)NCCC[Te]c2ccccc2)C(=O)CNC(=O)OC(C)(C)C)cc1	11.3%	-36.8% (active)	57.9%	33%	12.4%	8.59% (active)	41.4%	89.2%	17.6%	105%	80%	-5.01% (active)	18.7%	-3.8% (active)	76.1%	83.9%	70.4	–	14%	3.6% (active)
CCC(C)(C)[C@H](NC(=O)[C@H]1CCCCN1C)C(=O)N(C)[C@H](C[C@@H](OC(C)=O)c1nc(C(=O)N[C@@H](Cc2ccccc2)C[C@H](C)C(=O)O)cs1)C(C)C	6.87% (active)	-2.9% (active)	6.25% (active)	17.8%	12.1%	24.9%	-18.1% (active)	30.9%	16.1%	44.6%	21.9%	52.6%	17.5%	32.9%	35.1%	11.4%	29	–	2.41% (active)	-8.72% (active)
CNC(=O)Oc1ccc2c(c1)OCO2	101%	104%	98.6%	98.9%	99%	102%	101%	99.4%	103%	108%	98.2%	97.9%	99.7%	98.1%	101%	99.3%	100	–	111%	94.3%
CC1(C)C(C(=O)c2cn(CCCCF)c3ccccc23)C1(C)C	91.9%	48.8%	96%	104%	86%	85%	92.1%	88.4%	92.9%	116%	86.4%	88.7%	103%	95.2%	102%	115%	–	92.9%	87.1%	76%
O=C(O)c1c(Cl)n(Cc2ccc(O)cc2)c2ccc(O)cc12	118%	110%	80.6%	106%	106%	72.4%	85.8%	98.9%	98.8%	100%	81.6%	112%	102%	61.1%	137%	112%	–	107%	81.6%	101%
C/C(=C\c1ccn(-c2ccc(N)cc2)n1)[C@@H]1C[C@@H]2O[C@]2(C)CCC[C@H](C)[C@H](O)[C@@H](C)C(=O)C(C)(C)[C@@H](O)CC(=O)O1	20%	15.4%	3.99% (active)	33.3%	25.9%	13.2%	10.9%	19.7%	29.5%	59.4%	35.8%	54.7%	39.6%	38.5%	54.6%	45.7%	–	-0.818% (active)	16.8%	5.9% (active)
Cc1cc(-c2nc3cc(F)ccc3[se]2)cc(F)c1N	38.2%	62.5%	91.9%	97.2%	98.7%	72.7%	81%	85.7%	90%	121%	101%	66.4%	95.5%	55.8%	57.6%	79%	–	74.8%	85.2%	87.2%
O=[N+]([O-])c1ccc([Se]C2CCCCC2Cl)c([N+](=O)[O-])c1 (stereo unspecified)	88.3%	60.7%	-39.9% (active)	56.2%	20.4%	58.9%	68.6%	72.2%	-55.2% (active)	72.6%	66.5%	46%	59.5%	-88.3% (active)	102%	88.2%	–	29.4%	80.9%	78.8%
CCCCCSC1C2C(=O)C(Br)=CC13CCNc1c(O)c4c5c(c13)=[N+]2CCC=5C=N4 (stereo unspecified)	-47.6% (active)	-31.8% (active)	-88.8% (active)	-65.5% (active)	-73.3% (active)	-0.922% (active)	-95.2% (active)	-51.2% (active)	-71% (active)	-18.2% (active)	-54.8% (active)	-56.1% (active)	-61.9% (active)	-66.9% (active)	-52.4% (active)	-90.2% (active)	–	12.2%	-13.5% (active)	-40.8% (active)
CCOC(=O)[C@@H](C)C[C@H](Cc1ccccc1)NC(=O)c1csc([C@@H](C[C@H](C(C)C)N(C)C(=O)[C@H](CCC(C)C)NC(=O)[C@H]2CCCCN2C)OC(C)=O)n1	15.2%	-14.9% (active)	37.6%	39.9%	2.75% (active)	13.7%	-25.5% (active)	40.7%	15.2%	64.8%	28.1%	45.6%	18.9%	20.6%	-5.17% (active)	9.24% (active)	–	-11.5% (active)	9.03% (active)	-32.3% (active)
O=C(N/N=C/c1ccc(N(CCCl)CCCl)cc1)c1cccc2ccccc12	56.1%	39.4%	76.7%	80.6%	60.9%	61.5%	70.6%	46.5%	61.3%	83%	81.2%	85.2%	73.8%	78.7%	87.7%	80.7%	–	-9.28% (active)	56.6%	29.5%
